# Laboratory results taken from the supplement of paper PMC9262897, “Low-cost anti-mycobacterial drug discovery using engineered E. coli” (Nature Communications, 2022).
# Where a name gives a salt, the structure may show the parent alone. ± gives the standard deviation of the averaged measurements.
# Tests used:
# Assay in all cases: growth (OD600 after 10 h); higher = more growth (less inhibition)
# [1] = system: E. coli TESEC Alr+ wild-type control; settings: compound 0.1 mM; raw OD600 reference: median of DMSO wells 0.241, cell-free background 0.041
# Description: (§1)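 TESEC Mtb Alr E. coli, or the Alr+ wild-type control, in 384-well plates with Prestwick library compounds at 0.1 mM and 1% DMSO, across arabinose induction levels of 1E3 to 1E7 nM. Growth is read as OD600 after 10 h at 37 °C in triplicate biological replicates.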
# E. coli TESEC Mtb Alr [2] = settings: compound 0.1 mM
# Description: as §1
# E. coli TESEC Mtb Asd = settings: compound 0.1 mM
# Description: (§2)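 TESEC E. coli strains in which the native enzyme is deleted and replaced by arabinose-inducible Mtb Asd, DapB, CysH or TrpD, each grown in its selective medium. Strains were screened against the Prestwick library at 0.1 mM and 1% DMSO in 384-well format at low and high arabinose induction. Growth is read as OD600 after 10 h in triplicate.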
# E. coli TESEC Mtb DapB = settings: compound 0.1 mM
# Description: as §2
# E. coli TESEC Mtb Alr [3] = settings: compound 0.1 mM; remark: listed apart in the source
# Description: (§3)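 TESEC Mtb Alr E. coli (ΔaraC ΔtolC ΔentC Δalr ΔdadX, arabinose-inducible Mtb Alr) or the Alr+ wild-type control strain, grown in defined M9-fructose medium without D-alanine in 96-well plates with Prestwick library compounds at 0.1 mM and 1% DMSO. Low Alr induction is 0.1 µM arabinose and high induction is 10 mM arabinose.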
# [4] = system: E. coli TESEC Alr+ wild-type control; settings: compound 0.1 mM; raw OD600 reference: median of DMSO wells 0.49, cell-free background 0.052
# Description: as §3
# [5] = arabinose 1000 nM, raw OD600 reference: median of DMSO wells 0.294, cell-free background 0.041
# [6] = arabinose 10000 nM, raw OD600 reference: median of DMSO wells 0.264, cell-free background 0.041
# [7] = arabinose 100000 nM, raw OD600 reference: median of DMSO wells 0.201, cell-free background 0.041
# [8] = arabinose 1000000 nM, raw OD600 reference: median of DMSO wells 0.193, cell-free background 0.041
# [9] = arabinose 10000000 nM, raw OD600 reference: median of DMSO wells 0.146, cell-free background 0.041
# [10] = arabinose induction (level): High, raw OD600 reference: median of DMSO wells 0.331, cell-free background 0.041
# [11] = arabinose induction (level): Low, raw OD600 reference: median of DMSO wells 0.417, cell-free background 0.041
# [12] = arabinose induction (level): High, raw OD600 reference: median of DMSO wells […], cell-free background 0.041
# [13] = arabinose induction (level): Low, raw OD600 reference: median of DMSO wells 0.227, cell-free background 0.041
# [14] = arabinose 100 nM, raw OD600 reference: median of DMSO wells 0.413, cell-free background 0.052
# [15] = arabinose 10000000 nM, raw OD600 reference: median of DMSO wells […], cell-free background 0.052
SMILES,growth [1],growth (E. coli TESEC Mtb Alr [2]; [5]),growth (E. coli TESEC Mtb Alr [2]; [6]),growth (E. coli TESEC Mtb Alr [2]; [7]),growth (E. coli TESEC Mtb Alr [2]; [8]),growth (E. coli TESEC Mtb Alr [2]; [9]),growth (E. coli TESEC Mtb Asd; [10]),growth (E. coli TESEC Mtb Asd; [11]),growth (E. coli TESEC Mtb DapB; [12]),growth (E. coli TESEC Mtb DapB; [13]),growth (E. coli TESEC Mtb Alr [3]; [14]),growth (E. coli TESEC Mtb Alr [3]; [15]),growth [4]
COC1=C(OC)C(=O)C(CCCCCCCCCCO)=C(C)C1=O [Idebenone],0.0426 ± 0.0005,0.0428 ± 0.0023,0.0413 ± 0.00026,0.0466 ± 0.0041,0.04233 ± 0.0004,0.0482 ± 0.0015,0.0516 ± 0.0016,0.0501 ± 0.0007,0.0884 ± 0.057,0.066 ± 0.0091,0.139 ± 0.087,0.0513 ± 0.001,
Cc1onc(-c2c(F)cccc2Cl)c1C(=O)N[C@@H]1C(=O)N2[C@@H]1SC(C)(C)[C@@H]2C(=O)O [Flucloxacillin sodium],0.228 ± 0.0096,0.2863 ± 0.0017,0.26 ± 0.0097,0.186 ± 0.022,0.172 ± 0.006,0.136 ± 0.0023,0.265 ± 0.056,0.432 ± 0.059,0.196 ± 0.0025,0.259 ± 0.034,0.412 ± 0.015,0.33 ± 0.021,
Cn1c(=O)c2c(ncn2C)n(C)c1=O [Caffeine],0.233 ± 0.0046,0.28 ± 0.0091,0.277 ± 0.0046,0.2 ± 0.016,0.215 ± 0.0057,0.14 ± 0.0044,0.304 ± 0.065,0.352 ± 0.11,0.192 ± 0.01,0.228 ± 0.044,0.412 ± 0.0085,0.369 ± 0.006,
Nc1nc(=O)c2nc(CNc3ccc(C(=O)N[C@@H](CCC(=O)O)C(=O)O)cc3)cnc2[nH]1 [Folic acid],0.25 ± 0.0064,0.306 ± 0.0062,0.239 ± 0.0047,0.244 ± 0.028,0.149 ± 0.0059,0.1653 ± 0.0014,0.219 ± 0.037,0.318 ± 0.021,,,0.407 ± 0.011,0.34 ± 0.02,0.446 ± 0.02
CC(=O)O[C@H]1C[C@@]2(C)[C@@H](C[C@@H](O)[C@H]3[C@@]4(C)CC[C@@H](O)[C@@H](C)[C@@H]4CC[C@@]32C)/C1=C(\CCC=C(C)C)C(=O)O [Fusidic acid sodium salt],0.04197 ± 0.0004,0.0422 ± 0.00097,0.0411 ± 0.001,0.0429 ± 0.0003,0.0403 ± 0.00017,0.04237 ± 0.00032,0.0498 ± 0.0038,0.0478 ± 0.0026,,,0.11 ± 0.0058,0.0515 ± 0.00085,0.05317 ± 0.00047
CCOC(=O)[C@H](CCc1ccccc1)N[C@@H](C)C(=O)N1Cc2ccccc2C[C@H]1C(=O)O [Quinapril HCl],0.218 ± 0.012,0.29 ± 0.0069,0.2807 ± 0.0024,0.155 ± 0.012,0.21 ± 0.0061,0.144 ± 0.0052,0.246 ± 0.03,0.403 ± 0.052,,,0.384 ± 0.015,0.309 ± 0.011,0.477 ± 0.15
CC(C(=O)O)c1ccc2c(c1)Cc1cccnc1O2 (configuration not stated) [Pranoprofen],0.238 ± 0.0049,0.302 ± 0.013,0.271 ± 0.0097,0.192 ± 0.016,0.193 ± 0.0053,0.133 ± 0.0031,0.315 ± 0.03,0.367 ± 0.0097,,,0.415 ± 0.0046,0.316 ± 0.012,0.4398 ± 0.0017
CC(NCCC(c1ccccc1)c1ccccc1)c1ccccc1 (configuration not stated) [Fendiline hydrochloride],0.03973 ± 0.00035,0.0413 ± 0.0034,0.03877 ± 0.00012,0.0416 ± 0.0018,0.0386 ± 0.00049,0.04153 ± 0.00035,0.0469 ± 0.0006,0.04653 ± 0.00025,,,0.4097 ± 0.0034,0.0578 ± 0.0028,0.0558 ± 0.011
CN1[C@@H]2CC[C@H]1C[C@@H](OC(=O)c1c[nH]c3ccccc13)C2 [Tropisetron HCl],0.224 ± 0.0054,0.294 ± 0.0064,0.273 ± 0.0034,0.216 ± 0.036,0.177 ± 0.0038,0.158 ± 0.0026,0.305 ± 0.044,0.319 ± 0.034,,,0.402 ± 0.012,0.359 ± 0.0044,0.53 ± 0.08
O=C(O)Cc1ccc(-c2ccccc2)cc1 [Felbinac],0.235 ± 0.0055,0.277 ± 0.023,0.245 ± 0.0027,0.163 ± 0.0054,0.173 ± 0.0071,0.1221 ± 0.00095,0.273 ± 0.054,0.434 ± 0.02,,,0.396 ± 0.014,0.305 ± 0.0053,0.575 ± 0.04
C[N+]1(C)CCC(OC(=O)C(O)(c2ccccc2)C2CCCC2)C1 (configuration not stated) [Glycopyrrolate],0.223 ± 0.0096,0.301 ± 0.0095,0.267 ± 0.0065,0.185 ± 0.021,0.1866 ± 0.001,0.138 ± 0.0078,0.337 ± 0.055,0.425 ± 0.04,,,0.408 ± 0.0092,0.335 ± 0.014,0.575 ± 0.12
CCn1cc(C(=O)O)c(=O)c2cnc(N3CCCC3)nc21 [Piromidic acid],0.228 ± 0.0041,0.314 ± 0.026,0.267 ± 0.0056,0.161 ± 0.019,0.182 ± 0.0092,0.145 ± 0.0049,0.288 ± 0.037,0.432 ± 0.015,,,0.12 ± 0.021,0.105 ± 0.015,0.144 ± 0.003
CC(=O)Oc1ccc(C(c2ccc(OC(C)=O)cc2)c2ccccn2)cc1 [Bisacodyl],0.202 ± 0.0032,0.245 ± 0.018,0.289 ± 0.016,0.219 ± 0.031,0.201 ± 0.0038,0.168 ± 0.0065,0.354 ± 0.011,0.24 ± 0.028,,,0.39 ± 0.0062,0.39 ± 0.0069,0.5 ± 0.016
COc1ccc(C(=O)NCc2cccnc2)cc1C(=O)NCc1cccnc1 [Picotamide monohydrate],0.234 ± 0.013,0.264 ± 0.034,0.258 ± 0.0067,0.189 ± 0.02,0.161 ± 0.0041,0.132 ± 0.0031,0.256 ± 0.042,0.41 ± 0.037,,,0.4272 ± 0.0023,0.321 ± 0.024,0.453 ± 0.033
